Source: PubChem BioAssay AID1159580 (chemical genetic matrix, 2015)
Hit rate of the full screen: of about 5,500 compounds, about 2,000 (36%) were called active. Not shown: some 18% with an inconclusive outcome. Cut-off read from the data, not from the text of the source: active = normalized growth mostly below about 0.91 (no sharp cut-off); inconclusive = no clear call, values can overlap the other calls; inactive = mostly above about 0.92. The list shows a part of the results.

Assay: chemical genetic growth profiling, strain panel (AID 1159580);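 note: tested at 20 µM; growth read once vehicle control cultures reached saturation at 30 °C; 1 = growth at the plate median or of vehicle wells; lower values mean less growth of the strain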
Conditions: S. cerevisiae deletion strains, growth OD

Measured: normalized growth

CC(=O)Nc1ccc(S(=O)(=O)Nc2ncccn2)cc1
inactive: locus YAL013W, strain DEP1, stronger effect = lower value 1.01 | locus YBR229C, strain ROT2, stronger effect = lower value 0.992 | locus YCL061C, strain MRC1, stronger effect = lower value 1.02 | locus YDL101C, strain DUN1, stronger effect = lower value 0.995 | locus YDL134C, strain PPH21, stronger effect = lower value 0.997 | locus YDR150W, strain NUM1, stronger effect = lower value 0.921 | locus YEL061C, strain CIN8, stronger effect = lower value 1.01 | locus YGR078C, strain PAC10, stronger effect = lower value 1 | locus YHR030C, strain SLT2, stronger effect = lower value 1.08 | locus YHR087W, strain rtc3, stronger effect = lower value 0.987 | locus YJR043C, strain POL32, stronger effect = lower value 1.01 | locus YJR075W, strain HOC1, stronger effect = lower value 0.994 | locus YLR039C, strain RIC1, stronger effect = lower value 1.02 | locus YLR058C, strain SHM2 (second series), stronger effect = lower value 1.03 | locus YLR085C, strain ARP6, stronger effect = lower value 0.958 | locus YLR262C, strain YPT6, stronger effect = lower value 1.13 | locus YML094W, strain GIM5, stronger effect = lower value 0.981 | locus YMR219W, strain ESC1, stronger effect = lower value 1 | locus YMR263W, strain SAP30, stronger effect = lower value 1 | locus YMR307W, strain GAS1, stronger effect = lower value 0.919 | locus YNL153C, strain GIM3, stronger effect = lower value 1.01 | locus YNL298W, strain CLA4 (second series), stronger effect = lower value 1 | locus YNL322C, strain KRE1, stronger effect = lower value 0.999 | locus YNR030W, strain Alg12, stronger effect = lower value 1.01 | locus YPL055C, strain LGE1, stronger effect = lower value 0.92 | locus YPL241C, strain CIN2, stronger effect = lower value 0.963 | locus YPR135W, strain CTF4, stronger effect = lower value 1.08
